ROMK primary – ROMK potassium channel modulators, primary screen, cell-based, thallium flux, MLSMR library; ATP-sensitive inward rectifier potassium channel 1 (Homo sapiens), P48048; Tet-inducible ROMK, thallium flux fluorescence; actives lie on both sides; B-score at 10 µM; 2% of 130,000 active;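 active = signal ratio slope over the read window, or its plate-corrected B-score, at least 3 SD from the plate mean, either direction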;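 note: B-score of the F/F0 ratio slope over 7 to 12 s after thallium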
Target sequence (P48048 whole entry, looked up): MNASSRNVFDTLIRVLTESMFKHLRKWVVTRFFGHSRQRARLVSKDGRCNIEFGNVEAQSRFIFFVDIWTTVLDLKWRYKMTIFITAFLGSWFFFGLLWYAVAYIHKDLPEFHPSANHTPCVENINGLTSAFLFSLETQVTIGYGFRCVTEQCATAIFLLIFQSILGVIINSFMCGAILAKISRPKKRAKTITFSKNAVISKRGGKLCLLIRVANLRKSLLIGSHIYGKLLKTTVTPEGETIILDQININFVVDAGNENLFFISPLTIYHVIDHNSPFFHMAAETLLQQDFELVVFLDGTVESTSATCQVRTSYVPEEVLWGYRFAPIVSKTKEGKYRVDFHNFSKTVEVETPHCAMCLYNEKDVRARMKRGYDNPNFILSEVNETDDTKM
Insulin prom up – insulin promoter activators in MIN6 cells, imaging, high-content screening, mouse beta cells; z-score at 5 µM; 0.3% of 190,000 active; MIN6 insulin promoter-GFP reporter; hits give high values; AID 1625, 2009;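 active = z-score above 3 at 5 µM with at least 500 cells counted in the well; inconclusive = wells under 500 cells, flagged as cytotoxic or low count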
WT yeast gro inh – growth inhibition of WT strain, primary screen, mitochondrial fusion inhibitor project, WT and mutant strains, chemical genetic; mitochondrial fusion phenotypic screen; inhibition, % at 10 µM; 2.1% of 190,000 active; AID 1362, 2008; in the data active = inhibition above about 58%; tested in S. cerevisiae
L major viab – Leishmania major promastigote growth inhibition, primary screen; Leishmania major promastigotes, resazurin fluorescence viability; inhibition, % at 10 µM; 9% of 200,000 active; AID 1063, 2008; in the data active = inhibition above about 50%;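 note: promastigotes grown with compound for 44 hours at 28 °C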
Insulin prom inh – inhibitors of insulin promoter-driven GFP, primary screen, imaging, TRM-6 cells (human fetal islet line), eGFP reporter, cell count; reporter expression induced with tamoxifen; inhibition, % at 2 µM; 0.9% of 130,000 active;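 active = inhibition above the mean plus 3 SD, with well images judged a real hit on visual review, cut at about 60% in these data, passing the limit was not always enough; inconclusive = inhibition over the cutoff but images rejected on review; inactive = inhibition not above the cutoff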
Cl transport mod – KCC2 cotransporter modulators, thallium flux, primary screen, cell-based, HEK293 KCC2, FluoZin-2 fluorescence, MLSMR | Solute carrier family 12 member 5 (Homo sapiens), Q9H2X9 | B-score of Tl+ flux slope (higher = more flux/activation; lower = inhibition) at 10 µM | KCC2 cells, thallium flux FluoZin-2 fluorescence | AID 1456, 2008 | 2.2% of 190,000 active;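 active = thallium flux slope and its plate-corrected score both differing from the plate sample mean at a set confidence after two filtering rounds, in either direction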;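 note: slope of fluorescence scaled to starting intensity during 10 to 20 s after thallium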
ROMK retest – ROMK channel modulator hit retest, confirmation, cell-based, thallium flux, duplicate, resupplied hits. normalized thallium flux (F/F0 slope) at 10 µM. shares compounds with ROMK primary. AID 1917, 2009. fluorescence ratio; hits give low values. 54% of 3,000 active;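 active = Flux at 10 µM at least 3 SD below or above vehicle control mean in one or both replicates; inconclusive = no clear call, values can overlap the other calls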
Active calls of the source: *; i = inactive; ? = inconclusive; . = no result shown; ! = repeats disagree. Shown are actives, neighbours in structure and some others; about 12% of the full set was active somewhere.

SMILES | ROMK primary | Insulin prom up | WT yeast gro inh | L major viab | Insulin prom inh | Cl transport mod | ROMK retest
O=C1c2cccc3c([N+](=O)[O-])ccc(c23)C(=O)N1c1ccc(Cl)cn1 | -3.7* | 0.26 | -2 | 100* | . | . | 0.048*
CC(C)c1nc(SCC(=O)Nc2c[nH]c(=O)[nH]c2=O)c2cnn(-c3ccccc3)c2n1 | 0.42* | -1.6 | -1 | 28 | . | 1 | 0.085
CN/S(=N/S(=O)(=O)c1ccccc1)c1ccc(C)cc1 (stereo not given) | . | 0.68 | -14 | -7 | 4 | 0.027 | .
O=S(=O)(CCN1CCN(c2ccccn2)CC1)c1ccc(F)cc1 | . | -0.06 | . | . | . | 0.078 | .
Cc1noc(C)c1COc1ccc(C(=O)OCC(=O)NCc2ccccc2Cl)cc1 | 1.1 | . | 5 | -10 | . | 1 | .
O=C1CC(/C=C/c2ccc([N+](=O)[O-])cc2)=Nc2ccccc2N1 | . | -0.2 | . | . | . | -0.78 | 0.057*
COCCCn1cnnc1SCc1nc2sc(C(C)=O)c(C)c2c(=O)[nH]1 | . | -0.42 | . | . | . | -0.41 | .
COc1ccc(CN(C)Cc2nc(Cc3cccc(F)c3)no2)c2cccnc12 | -1.6* | 1.3 | 16 | 5 | . | -0.38 | ?
COc1cc2nc(-c3ccccc3)nc(N3CCCC3)c2cc1OC | . | . | 31 | 48 | 43 | 0.61 | .
O=C(O)c1ccc(NC(=S)NC(=O)c2ccc(-c3ccccc3)cc2)cc1 | . | -0.22 | -3 | -1 | 0 | -1.9 | .
CN(CCn1ccnc1)Cc1cn(-c2ccccc2)nc1-c1ccc2c(c1)OCO2 | -4.6* | . | 20 | 94* | -17 | 0.44 | 0.052*
N#C/C(=C\c1cccc([N+](=O)[O-])c1)C(=O)NCc1cccnc1 | . | -0.18 | -5 | 41 | -37 | 0.81 | 0.022*
CCn1nc(C(=O)OCC(=O)N2CC(=O)Nc3ccccc32)c2ccccc2c1=O | -0.012 | -0.6 | -20 | -6 | . | -2.5 | .
COc1ccccc1-c1nnc2n1N=C(C)CS2 | . | 0.23 | 4 | -4 | 25 | 1.2 | .
COc1ccc(/C=C/C(=O)c2cc(F)ccc2OC(=O)c2ccccc2OC)cc1OC | 2.1 | . | 57 | 48 | -150 | -1.6 | .
O=C1/C(=C/c2ccc(O)c(O)c2)SC(=S)N1Nc1ccccc1 | -2* | 0.51 | 7 | 78* | . | -2.3 | 0.058*
CN(C(=O)CO/N=C/c1ccc(OC(F)F)cc1)C1CCS(=O)(=O)C1 (stereo not given) | -10* | -0.93 | -2 | -5 | . | 0.46 | 0.073
CC(C)(C)c1ccc(S(=O)(=O)N(CCCN2CCOCC2)Cc2cccs2)cc1 | -3.5* | -0.58 | 18 | 95* | -39 | 0.12 | 0.052*
C=CCN=c1scc(-c2ccc(F)cc2)n1/N=C/c1ccccn1 | . | -0.42 | 39 | 9 | . | -4.2 | .
Cc1noc2ncnc(Sc3ccc(Cl)cc3)c12 | -0.0081 | 0.9 | -2 | 44 | 18 | -0.32 | .
COc1ccc(CNC(=O)C(c2ccco2)N(C(=O)CNS(=O)(=O)c2ccccc2)c2ccccc2C)cc1 (stereo not given) | -5* | -0.47 | 11 | 47 | -25 | -0.43 | 0.045*
CCN(CC)S(=O)(=O)c1ccc(N=NC2=C(O)CCCC2=O)cc1 | . | 0.5 | 5 | -7 | . | 0.36 | .
CC(C)C1CC(CCNCc2ccc(N(C)C)cc2)(c2ccccc2)CCO1 (stereo not given) | . | -1.3 | 6 | 98* | . | 0.76 | 0.048*
Cc1ccc(S(=O)(=O)N2CCCN(S(=O)(=O)c3ccc4c(c3)OCCO4)CC2)cc1 | -3.8* | -0.99 | 23 | 4 | . | . | ?
CC(Nc1nc2ccccc2n2cnnc12)c1ccccc1 (stereo not given) | . | -2.3 | . | . | . | -0.082 | .
SMILES | ROMK primary | Insulin prom up | WT yeast gro inh | L major viab | Insulin prom inh | Cl transport mod | ROMK retest
CC(C)(C)C1=CC=C(C(C)(C)C)C(=O)C1=O | . | -0.14 | . | . | . | . | .
COC(=O)C1=C(C)N(C)C(C)=C(C(=O)OC)C1c1ccccc1C | -4.4* | 0.32 | 7 | 4 | . | -0.48 | 0.064*
C#CCNC(=O)/C=C/c1ccc(C)cc1 | 0.58 | 0.43 | -6 | -3 | ? | 1.4 | .
CCCC(c1nnnn1Cc1ccc(F)cc1)N1CCN(C2CCCCC2)CC1 (stereo not given) | . | -0.19 | 11 | 72* | . | 0.58 | 0.052*
Cc1noc(C)c1COc1ccc(C(=O)OCC(=O)Nc2ccc3c(c2)OCO3)cc1 | . | -1.1 | -1 | -4 | -14 | 0.65 | 0.072
Cc1ccc([N+](=O)[O-])c(OCCn2cnc3ccccc32)c1 | -3* | 0.15 | 9 | 6 | . | 0.76 | ?
O=C(CN1C(=O)NC2(CCCC2)C1=O)Nc1ccccc1-c1ccccc1 | . | 0.1 | . | . | . | 0.87 | .
COC(=O)Cn1c(SCc2ccccc2)nc2ccccc21 | -1.3 | . | 27 | 11 | 25 | -1.1 | .
O=C(/C=C/c1ccc(Cl)cc1)N1CCN(c2ccccn2)CC1 | . | 0.03 | 1 | 3 | . | -0.35 | .
Cc1cc(C)c2cc(CN(CCO)C(=O)NC3CCCCC3)c(=O)[nH]c2c1 | 0.013 | 0.37 | . | . | . | -0.7 | .
CCN1CNC(=S)N(c2cccc(C)c2C)C1 | . | . | -8 | -8 | -11 | -0.12 | .
C/C=C(/C)C(=O)Nc1cccc(C2=NOC3(C2)C[C@@H](C(N)=O)N(C(=O)/C=C/CC)C3)c1 (stereo not given in full) | . | -0.21 | . | . | . | 0.59 | .
Cn1cccc1-c1nc2ccccc2n1Cc1ccccc1 | . | -1.1 | 28 | 7 | -41 | . | .
COc1ccc(C2N(C(=O)N3CCOCC3)CCN2S(=O)(=O)c2ccc(C)cc2)cc1 (stereo not given) | 1.9* | -0.66 | -20 | 3 | 23 | . | 0.083
CC1CCCC(C(=O)O)N1C(=O)CCS (stereo not given) | 2.2* | -1.1 | -23 | -7 | 18 | -0.49 | ?
CCc1cccc(NC(=O)CSC2=NS(=O)(=O)c3ccccc32)c1 | . | 0.06 | -12 | 2 | . | . | 0.059*
O=C(NC(=S)Nc1ccccc1F)c1ccc(Br)o1 | . | -0.92 | 8 | -6 | -29 | i | 0.14*
COc1ccc(/C=C2/SC(c3ccc(C)cc3)=NC2=O)cc1OC | -3.2* | 0.04 | -4 | -3 | . | . | 0.053*
COc1ccc(Oc2nc(-c3ccccc3)ncc2S(=O)(=O)c2ccccc2)cc1 | . | 0.1 | 16 | -8 | -13 | 0.003 | .
CC(C)C1CC(CCNCc2ccc3c(c2)OCO3)(c2ccccc2)CCO1 (stereo not given) | -2.9* | -1.1 | . | . | . | 0.77 | 0.055*
